Most compounds without a hit are left out; they make up all but 0.83% or so of the library.
MRP resist rev: reverses drug resistance mediated by MRP | H69AR cells + 2 uM doxorubicin, CellTiter-Glo, 72 h | differential viability (reversal), % at 10 µM | 85,000 tested, 0.04% active | AID 602;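 active = viability drop by adding the cancer drug above about 55%, with treated viability meeting a 40% cutoff, limit read from the data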;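 also: viability without doxorubicin minus viability with 2 µM doxorubicin for each compound; larger differential means the compound sensitizes cells more to doxorubicin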
Candida biofilm: kills Candida albicans biofilms; C. albicans biofilm + clotrimazole, Alamar Blue; inhibition, % at 6 µM; 85,000 tested, 0.14% active; AID 834;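 active = inhibition above 20%; inactive = inhibition below 20%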;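 also: preformed 24 hr biofilms exposed to compound for 48 hr; 0% = biofilm without compound and 100% = blank killed by clotrimazole plus chlorhexidine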
MRP1 act: activators of MRP-1; 140,000 tested, 0.61% active; viability increase, % at 10 µM; AID 799; H69AR cells + doxorubicin, viability rescue, CellTiter-Glo;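 active = viability gain under doxorubicin at or above a set limit, the compound median plus 3 SD, cut at about 4.7% in these data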;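 also: MRP-1 overexpressing cells given doxorubicin 25 µM after compound pretreatment; 18-22 h compound pretreatment then 72 h with doxorubicin before readout; 0% = doxorubicin-only wells and 100% = vehicle-treated cells without doxorubicin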
Smad3 FoxH1 inh: blocks human Smad3 binding to FoxH1 peptide. TR-FRET Smad3/Dy647-FoxH1 peptide binding, europium anti-His. inhibition, % at 25 µM. 88,000 tested, 0.29% active;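 active = compounds that reduce the energy-transfer binding signal between the protein and its labelled peptide by more than half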;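 also: 0% = Smad3 plus labelled peptide maximal FRET and 100% = peptide-only background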
Target sequence (P84022 whole entry, looked up): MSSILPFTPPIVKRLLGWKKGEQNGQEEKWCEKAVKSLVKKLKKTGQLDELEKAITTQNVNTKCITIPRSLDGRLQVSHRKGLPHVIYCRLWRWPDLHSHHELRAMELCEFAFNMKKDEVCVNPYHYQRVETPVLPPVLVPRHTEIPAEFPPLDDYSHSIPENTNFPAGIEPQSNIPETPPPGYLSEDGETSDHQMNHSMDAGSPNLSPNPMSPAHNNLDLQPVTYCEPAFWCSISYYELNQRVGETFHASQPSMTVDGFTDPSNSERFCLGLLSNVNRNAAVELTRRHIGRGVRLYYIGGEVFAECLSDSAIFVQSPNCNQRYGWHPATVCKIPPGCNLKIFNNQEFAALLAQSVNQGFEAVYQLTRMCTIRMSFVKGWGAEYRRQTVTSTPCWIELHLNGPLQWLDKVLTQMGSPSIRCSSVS
Starred values were filed as active, the others as inactive; x = no result shown; [ ] = dose if it differs, or a comment.

SMILES	MRP resist rev	Candida biofilm	MRP1 act	Smad3 FoxH1 inh
O=C1COC(c2ccccc2O)=NN1CCCN1CCCC1	x	x	x	12
COc1ccccc1NS(=O)(=O)c1cc(NC(=O)/C=C/c2cccs2)ccc1N1CCOCC1	x	x	6.0*	x
CCc1nnc(NC(=O)C2COc3ccccc3O2)s1 (stereo not drawn)	16	5	5.1*	-5
O=S(=O)(O)[C@@H](CO)c1ccccc1 (tested in a mixture with another compound)	x	x	x	7
O=C(O)[C@H]([C@H]1NCCS1)N1Cc2ccccc2C1	x	x	x	12
CC1(C)CCC(=O)N[C@H]1CC(=O)C[C@@H]1NC(=O)CCC1(C)C	x	x	x	-2
CC[C@@]1([N+](=O)[O-])C[C@H]2C=C[C@@H]1C2	x	x	x	32
Cc1ccc(C(c2nnnn2CS(=O)(=O)c2ccc(C)cc2)N2CCN(c3ncccn3)CC2)cc1 (stereo not drawn)	-8	7	11*	-7
Cc1ccc(N=Nc2c(N)[nH]n3c(=O)cc(-c4ccccc4)nc23)cc1	x	x	6.0*	x
CC[C@@H](c1ccc2cc(O)ccc2c1)C(C)(C)C(=O)O	x	x	x	-12
Cc1cccc(S(=O)(=O)N(CC(=O)Nc2ccccc2C)Cc2ccco2)c1	-2	39*	-2	5
Oc1ccc2ccccc2c1CN(Cc1c(O)ccc2ccccc12)C1CCCCC1	x	x	x	19
Cc1ccc(CC2S/C(=C(/C#N)C(=O)NCc3ccco3)N(c3ccccc3)C2=O)cc1 (stereo not drawn)	-33	3	6.6*	-5
CCCCNc1oc(-c2ccc(OC)cc2)nc1S(=O)(=O)c1ccccc1	7	-2	6.2*	-8
COc1ccccc1C1CC(c2ccc(Cl)cc2Cl)Nc2nc(N)nn21 (stereo not drawn)	6	11	5.6*	-4
N=c1ccn2c(n1)O[C@H]1[C@@H](OP(=O)(O)O)[C@H](CO)O[C@H]12	x	x	x	1
O=C(CCN1C(=O)/C(=C\c2ccccc2)SC1=S)NNC(=O)c1cccnc1	x	x	8.8*	x
O=C(c1ccc(NC2=NC3CS(=O)(=O)CC3S2)cc1)N1CCN(Cc2ccccc2)CC1 (stereo not drawn)	-14	5	0	-7
C[C@@H](N)/C(N)=N\O	x	x	x	5
Cc1noc(/C=C/N(C)C)c1S(=O)(=O)N1CCCC(C(=O)NCc2ccccc2Cl)C1 (stereo not drawn)	8	8	7.6*	4
CCCCOC(=O)CSc1nc(N)c(C#N)c(-c2ccc(OC)cc2)c1C#N	-8	4	-1	3
CC(C)c1ccccc1S(=O)c1ccccc1C(C)(C)O (stereo not drawn)	x	x	x	20
CCC1=NNc2cccc3c(OC)ccc1c23	19	1	-2	65*[fluorescence artefact?]
Cc1cccc(NC(=O)CCC(=O)N/N=C/c2cc([N+](=O)[O-])ccc2O)c1	x	x	4.9*	x
C[C@H](CCC(=O)O)[C@@H]1CC[C@@H]2[C@H]3CC[C@@H]4C[C@H](O)CC[C@@]4(C)[C@@H]3CC[C@]21C	x	x	x	5
SMILES	MRP resist rev	Candida biofilm	MRP1 act	Smad3 FoxH1 inh
Nc1nc(SCc2ccccc2Cl)cc(C(=O)O)n1	x	x	x	6
COc1c(O)ccc2c1CN1CCc3cc4c(cc3[C@@H]1C2)OCO4	x	x	x	2
Cc1[nH]c(N)nc(=S)c1CCC(=O)O	x	x	x	21
O=C(c1ccc(CS(=O)(=O)c2ccc(Br)cc2)o1)N1CCN(C2CCCCC2)CC1	74*	5	-2	1
CC(=O)Nc1ccc2[nH]c(C)c(CC=C(Cl)Cl)c(=O)c2c1	-6	3	6.8*	20
Cc1nn(Cc2ccc(Cl)cc2Cl)c(C)c1NC(=O)c1ccc(COc2cc(Cl)ccc2Cl)o1	x	x	5.6*	x
C[N+](C)(C)c1cc2c(nn1)Nc1ccccc1S2	x	x	x	41
COc1cc(/C=C2\SC(=S)N(Nc3ccccc3)C2=O)ccc1O	x	x	0	x
Cc1ccc(S(=O)(=O)N/N=C\c2cn(-c3ccccc3)nc2-c2ccccc2)cc1	x	x	6.2*	x
COc1cc(NS(=O)(=O)c2ccc(C)cc2)ccc1-n1cnnn1	-8	-3	6.3*	3
[N-]=[N+]=NC[C@@H]1O[C@H](n2cnc3c(N)ncnc32)[C@@H]2O[C@@H]21	x	x	x	3
CC(C)[C@@H](C)/C=C/[C@@H](C)[C@@H]1CC[C@@H]2C3=CC=C4C[C@@H](O)CC[C@]4(C)[C@@H]3CC[C@]21C	x	x	x	21
CC(=O)N1CCN=C1SCc1cccc(C(F)(F)F)c1	2	x	4	-2
COc1cc(C2Nc3cccc4cccc(c34)N2)cc(OC)c1O	-22	6	6.5*	3
Cc1cccc2sc(NC(=O)CSCc3ccccc3)nc12	12	50*	-4	1
BrC(c1cccc2ccccc12)c1cccc2ccccc12	x	x	x	5
c1cncc(CSc2ncnc3nc[nH]c23)c1	x	x	x	4
Nc1c2c(nc3ccn(Cc4ccccc4)c(=O)c13)CCC2	-1	-1	-3	5
CCC(Sc1nc2ccccc2s1)C(=O)Nc1nnc(C)s1 (stereo not drawn)	x	x	10*	x
O=C(c1ccco1)N1CCN=C1SCc1cccc(F)c1	10	1	3	4
CCOC(=O)c1oc2ccccc2c1NC(=O)c1ccc2c(c1)OCO2	-14	3	1	2
Cc1noc(C)c1COc1ccc(C(=O)OCC(=O)Nc2ccc3c(c2)OCO3)cc1	16	4	-2	5
CC1(C)O[C@@H]2[C@@H](CO[C@H]2c2[nH]nc3c(=O)[nH]c(=O)[nH]c23)O1	x	x	x	-14
CCCCCn1c(CN2CCCCC2CC)nc2c1c(=O)n(C)c(=O)n2C (stereo not drawn)	23	-2	x	-9
C[C@H]1CCC/C=C\[C@@H]2C[C@H](OC(=O)CN(C)C)C[C@H]2[C@@H](O)/C=C\C(=O)O1	x	x	x	5
SMILES	MRP resist rev	Candida biofilm	MRP1 act	Smad3 FoxH1 inh
CCN1CCN(c2cc(C)c3cc(NC(=O)c4cccnc4Cl)ccc3n2)CC1	-3	1	-2	4
COc1nc(Cl)nc(Cl)c1Cl (tested in a mixture with another compound)	x	x	x	83*
CCOC(=O)CCCN	x	x	x	1
O=C1CSC(=S)N1/N=C/C=C/c1ccccc1	x	x	1	x
CCOc1ccc2nc(SCC#N)c(C#N)cc2c1	-9	5	5.0*	11
Cn1c(=O)c2[nH]c(N=NN3CCN(CCO)CC3)nc2n(C)c1=O	x	x	x	8
CN1C[C@H](c2ccccc2)C(O)([C@]2(c3ccccc3)CN(C)C[C@H](c3ccccc3)C2=O)[C@H](c2ccccc2)C1 (stereo partly drawn)	x	x	x	6
COc1cc(-c2[o+]c3cc(O)cc(O)c3cc2O)cc(O)c1O	x	x	x	6
CC12CCC(C(=O)N(CSC(=S)N/N=C\c3ccccc3)C1=O)C2(C)C (stereo not drawn)	-13	9	4.8*	1
Cc1ccc(NC(=O)CCNC(=O)c2ccc(Cl)cc2)cc1F	x	x	5.4*	x
c1ccc2c(c1)C(=Nc1ccc(N=C3c4ccccc4-c4ccccc43)cc1)c1ccccc1-2	x	x	x	-5
O=C(Nc1ccn(Cc2c(F)c(F)cc(F)c2F)n1)c1ccc(COc2ccc(Cl)cc2Cl)o1	x	x	13*	x
Cc1cccc(OCCNC(=O)c2ccc(Oc3ccc(C(F)(F)F)cc3[N+](=O)[O-])cc2)c1	x	x	8.2*	x
Cn1cc(Br)c(C(=O)NNC(=O)c2ccc(Cl)cc2)n1	x	x	6.4*	x
COC(=O)Nc1ccc(S(=O)(=O)Nc2ccc(O)cc2)cc1	60*	5	-3	5
COc1ccc(NC(=O)COC(=O)c2c3c(nc4ccccc24)CCCC3)cc1Cl	x	x	5.3*	x
Cc1cc(N2CCN(c3cccc(C)c3C)CC2)nc(-c2ccccc2)n1	14	5	5.1*	13
Cc1ccc(CC2SC(=Nc3ccccc3)N(c3ccccc3)C2=O)cc1 (stereo not drawn)	x	x	5.7*	x
O=S(=O)(O)c1cc(S(=O)(=O)O)c2c(N=Nc3cccc4ccccc34)c(O)ccc2c1	x	x	x	85*

Compound activity from PubChem BioAssay.
